# Screens from PubChem.
# RTF Ca sens act: cardiac RTF calcium sensitization; IANBD-labeled TnC RTF fluorescence at EC20 calcium; 0% EC20 calcium, 100% full calcium; activation, % at 7.2 µM; AID 493008; 340,000 compounds, 0.24% hits;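 active = activation above the mean over all tested compounds plus 3 SD, cut at about 30% in these data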;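 note: rise in fluorescence read as greater calcium sensitivity of cardiac thin filaments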
# CRFBP-R2 block: CRF-BP/CRF-R2 complex antagonism. HEK293 CRF-R2/CRF-BP, CRF-induced calcium fluorescence. inhibition, % at 11.8 µM. 350,000 compounds, 0.59% hits. AID 588475;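 active = inhibition of the ligand-induced calcium signal above about 50% at the single tested concentration, limit read from the data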
# CRFR2-BP ag: CRF-BP/CRF-R2 complex agonism; activation, % at 13.2 µM; HEK293 CRF-R2/CRF-BP, calcium dye fluorescence (FLIPR); percent of saturating CRF peptide response; AID 588473; 350,000 compounds, 0.46% hits;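 active = activation of at least 50%, plus an integration ratio under a set limit after plate pattern correction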;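 note: plate controls were neutral control wells without compound for no effect and CRF at EC100 for full effect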
# ANO1 block: inhibitors of mouse TMEM16A calcium-activated chloride channel; 310,000 compounds, 1.2% hits; Q8BHY3; HEK293 TMEM16A/YFP iodide influx fluorescence, ionomycin; normalized B-score (activity score, 25-100; higher = stronger inhibition) at 10 µM; AID 588511;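 active = ratio plate-corrected score three or more library SD toward inhibition, starting fluorescence score within five deviations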;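 note: score derived from kinetic fluorescence span divided by baseline fluorescence per well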
# RTF Ca sens inh: cardiac RTF calcium desensitization; IANBD-labeled cardiac RTF, Ca2+ fluorescence; 340,000 compounds, 0.12% hits; inhibition, % at 7.15 µM;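 active = inhibition above the mean inhibition of all tested compounds plus 3 SD, cut at about 17% in these data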;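 note: assay run at fixed EC70 calcium of 1.6 mM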
# ANO1 activ: mouse TMEM16A channel activation, primary screen; Q8BHY3; HEK293 TMEM16A/YFP-H148Q/I152L, iodide quench fluorescence; stronger effect = lower value; B-score at 10 µM; 340,000 compounds, 0.3% hits;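 active = fluorescence-ratio B-score plate-corrected deviation score at least 3 library SD below zero, with starting fluorescence score within 5 deviations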;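 note: channel opened by trigger with iodide after compound preincubation; score built on the fluorescence ratio of max minus min over baseline; more negative score means more quench and so TMEM16A activation or potentiation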
# * hit, by the source's call; i = inactive; nt = no result given. Shown are actives, neighbours in structure and some others; about 2.4% of the full set was active somewhere.
SMILES,RTF Ca sens act,CRFBP-R2 block,CRFR2-BP ag,ANO1 block,RTF Ca sens inh,ANO1 activ
COc1cc(CC(=O)NCC2CCCCC2)cc(OC)c1OC,-8,12,0,i,-3,i
Clc1ccc(C(c2nnnn2C2CCCC2)N2CCN(c3nc4ccccc4s3)CC2)cc1 (configuration not stated),-3,21,0,i,-7,-12*
O=S(=O)(NC1CCCCC1N1CCCCC1)c1ccccc1 (configuration not stated),-2,-2,2,i,-4,i
Cn1cccc1C(=O)OCC(=O)N1c2ccccc2NC(=O)C1(C)C,5,-1,0,i,0,i
CCC(C)Sc1ccc([C@H]2N[C@@](CC(C)C)(C(=O)OC)[C@H]3C(=O)N(CC)C(=O)[C@@H]23)cc1 (some centres not stated),4,-17,1,i,4,-8.4*
COC(=O)C/C=N/N=C1/NC(=O)/C(=C/C(=O)O)S1,-1,0,-3,i,-14,i
CN(C)c1ccc(/C=N/NC(=O)c2nnn(-c3nonc3N)c2COc2ccc(F)cc2)cc1,5,-9,4,i,-4,i
COc1ccc(OCc2cccc(C(=O)NN)c2)cc1,6,-5,-1,i,-8,i
CS(=O)(=O)Nc1nc2n(n1)C(c1ccccc1)CC(c1ccccc1)N2 (configuration not stated),-1,106*,-2,i,-3,i
O=C(O)CNS(=O)(=O)c1ccc(Br)s1,-4,-8,0,i,-2,i
O=C(/C(N=Nc1cccc([N+](=O)[O-])c1)=C(/O)c1ccc(Br)cc1)C(F)(F)F,nt,nt,nt,100*,nt,nt
COc1ccc(-c2nn3c(-c4ccccc4)nnc3s2)cc1,-6,6,0,i,-5,i
O=C(O)/C=C\C(=O)Nc1ccc(F)c(F)c1F,5,-8,-1,i,-4,i
CCN(CC)CCCNc1oc(-c2cccc(Cl)c2)nc1C#N,-3,-10,-1,i,0,i
Cc1cc2c(cc1S(=O)(=O)CCC(=O)NC1CCCCC1C)OCC(=O)N2 (configuration not stated),2,-87,83*,i,-2,i
CN1CCN(C(=S)NC(=O)/C=C/c2cccc3ccccc23)CC1,3,-14,1,i,-7,i
COc1cccc(CNC(=O)COC(=O)c2ccc(N3CCCC3=O)cc2)c1,nt,-3,1,nt,nt,nt
Cc1ccccc1Cn1c(=O)sc2ccccc2c1=O,4,56*,-5,i,0,i
CC(=O)c1cc(C#N)c(Oc2ccc(Cl)cc2Cl)nc1C,4,55*,-6,i,-11,i
O=C(N/N=C/c1ccccc1Cl)C1CC1,-1,77*,0,i,-1,i
COc1ccc(-n2c(O)c(/C=N/NS(=O)(=O)c3ccc(C)c([N+](=O)[O-])c3)c3ccccc3c2=O)cc1OC,128*,-39,12,i,-64,i
CC1Cc2ccccc2N1C(=O)CSc1nn2c(=O)c(C(C)(C)C)nnc2s1 (configuration not stated),-1,-9,0,i,-26,-37*
CCCCc1ccc(NC(=S)Nc2cccnc2)cc1,4,53*,-2,i,-8,i
CCOC(=O)c1cnc(-n2nc(C)cc2C)nc1NC1CCCCC1,-10,-6,-4,100*,4,i
COC(=O)c1cc(OC)c(OC)cc1NC(=O)C(C)Sc1ccc(C)cc1 (configuration not stated),3,50*,-1,i,-6,i
Cc1cc(NS(=O)(=O)c2cc(Cl)sc2Cl)no1,2,9,1,i,-6,i
CCc1ccccc1Nc1ncnc2ccccc12,8,2,0,i,-5,i
O=C(Nc1cccc([N+](=O)[O-])c1)c1cc2ccccc2cc1O,7,27,39,100*,-9,i
O=C(C1=COCCO1)N(Cc1nnc(-c2ccccc2Cl)o1)C1CC1,0,9,-2,nt,-4,i
O=C1NC(=Nc2ccccc2Cl)S/C1=C\c1cc([N+](=O)[O-])ccc1O,29,-44,61*,i,-49,i
